# Out of some 310,000 compounds screened, about 2,200 (0.71%) showed an effect of 50% or more. The effect is printed as a negative number. The list comes from a sample in which strong results are over-represented; it also holds similar structures and randomly drawn compounds.
# Target: human ether-à-go-go-related gene (hERG) potassium channel (human, UniProt Q12809)
# Test: primary screen, population patch clamp on CHO cells stably expressing hERG; higher = less effect of the substance
# Chain of human ether-à-go-go-related gene (hERG) potassium channel (Q12809 whole entry, looked up): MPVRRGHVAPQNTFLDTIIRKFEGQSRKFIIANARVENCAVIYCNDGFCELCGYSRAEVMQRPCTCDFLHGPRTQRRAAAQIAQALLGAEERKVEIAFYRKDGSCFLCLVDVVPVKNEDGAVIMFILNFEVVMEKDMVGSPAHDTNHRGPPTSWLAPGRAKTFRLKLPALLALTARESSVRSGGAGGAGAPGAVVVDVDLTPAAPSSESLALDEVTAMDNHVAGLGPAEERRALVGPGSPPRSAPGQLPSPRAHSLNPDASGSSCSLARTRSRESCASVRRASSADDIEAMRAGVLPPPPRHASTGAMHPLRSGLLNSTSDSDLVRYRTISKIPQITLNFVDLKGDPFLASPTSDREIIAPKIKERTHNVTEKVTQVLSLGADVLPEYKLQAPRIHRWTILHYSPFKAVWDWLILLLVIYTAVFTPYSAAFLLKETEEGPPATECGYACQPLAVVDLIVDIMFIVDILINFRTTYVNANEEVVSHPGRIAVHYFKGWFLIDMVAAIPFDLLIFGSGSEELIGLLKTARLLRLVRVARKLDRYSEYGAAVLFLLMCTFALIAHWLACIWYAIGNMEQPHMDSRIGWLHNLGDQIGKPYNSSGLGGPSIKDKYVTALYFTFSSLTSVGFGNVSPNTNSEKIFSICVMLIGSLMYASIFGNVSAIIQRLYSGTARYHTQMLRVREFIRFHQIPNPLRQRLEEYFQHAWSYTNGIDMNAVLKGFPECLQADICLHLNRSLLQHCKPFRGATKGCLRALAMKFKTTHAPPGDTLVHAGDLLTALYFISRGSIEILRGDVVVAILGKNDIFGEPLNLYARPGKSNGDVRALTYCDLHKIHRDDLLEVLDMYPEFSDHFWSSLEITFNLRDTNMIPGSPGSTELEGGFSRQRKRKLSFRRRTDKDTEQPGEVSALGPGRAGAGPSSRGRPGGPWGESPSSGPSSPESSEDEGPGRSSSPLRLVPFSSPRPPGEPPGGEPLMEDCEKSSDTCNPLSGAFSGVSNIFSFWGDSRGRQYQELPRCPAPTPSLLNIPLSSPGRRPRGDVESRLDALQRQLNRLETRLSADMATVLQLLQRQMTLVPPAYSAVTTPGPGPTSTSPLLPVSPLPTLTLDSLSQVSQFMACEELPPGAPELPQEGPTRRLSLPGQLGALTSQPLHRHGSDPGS
row,Structure (SMILES),"hERG current change (%, negative = inhibition) at 1uM [%]"
1,CNc1ccc(/C=C/C(=O)c2cccc3ccccc23)cc1[N+](=O)[O-],7.91
2,O=C(Nc1ccnn1C1CCN(C2CCOCC2)CC1)c1cccc(F)c1,1.92
3,COc1ccc(OC)c(/C=N/NC(=O)C(=O)N2CCCC2)c1,1.25
4,COc1ccc(CCNC(=O)c2cc3c(=O)n4cccc(C)c4nc3n(CCCN3CCOCC3)c2=N)cc1,-85.1
5,Cl.O=C(NCCCN1CCOCC1)c1ccc(Cl)c(S(=O)(=O)N2CCCCCC2)c1,-18.9
6,O=C(Nc1ccc2oc(-c3ccncc3)nc2c1)c1ccccc1F,7.55
7,COc1ccc(C(=O)NCCN2CCN(C(=O)c3ccc(OC)c(OC)c3)CC2)cc1OC,13.2
8,CN(C)S(=O)(=O)N1CCC(CO)(CCc2ccccc2)CC1,12
9,O=C(CSc1ncn(-c2ccccc2)n1)N1CCc2ccccc21,1.39
10,Cc1ccc(NC(=S)NC(=O)CC2CC(C)(C)OC2=O)cc1 (stereo not drawn),8.78
11,CCN(CC)c1ccc(C(=O)c2ccccc2C(=O)O)c(O)c1,11.7
12,N/C(Cc1ccccc1Sc1ccccc1)=N\O.O=C(O)/C=C\C(=O)O,4.44
13,CCN(CC)c1ccc(CNc2nc3ccccc3n2CCN2CCCCC2)cc1,-18
14,Cc1nc(NC(=O)CC(C)C)sc1-c1csc(Nc2ccc(Cl)cc2)n1,12.5
15,COc1ccc(Cl)cc1N(C)C(=O)CCNC(=O)Cn1cnc2ccccc2c1=O,11.2
16,CCN1CCCC1CN(Cc1cc2ccc(C)cc2[nH]c1=O)C(=S)Nc1ccc(OC)cc1 (stereo not drawn),21.4
17,CCc1cc(=O)oc2cc(C)cc(OCC(=O)NCc3ccncc3)c12,-8.01
18,CCCCCn1c(CN2CCN(C)CC2)nc2c1c(=O)n(C)c(=O)n2C,-5.24
19,Cc1cc(NC(=O)Cc2ccccc2C)no1,10.2
20,CC(=O)NC(C(=O)N1CCC(c2nc3ccccc3s2)CC1)C(C)C (stereo not drawn),8.96
21,Cc1ccc2c(CN3CCCCC3)cc(=O)oc2c1,6.38
22,CC(OC(=O)CCC1CCCCC1)C(=O)Nc1ccc(S(N)(=O)=O)cc1 (stereo not drawn),9.83

row,Structure (SMILES),"hERG current change (%, negative = inhibition) at 1uM [%]"
1,CN(C)S(=O)(=O)N1CCN(c2ccc([N+](=O)[O-])cc2)CC1,-60.5
2,COc1cc(NC(=S)NC(=O)c2ccccc2F)ccc1NC(=O)c1ccco1,7.37
3,CC1CN(C(=O)COc2ccc3c(-c4ccccc4)cc(=O)oc3c2)CC(C)O1 (stereo not drawn),10.8
4,CN(C)CCn1cnc2c(c1=N)C(c1ccccc1)c1ccc3ccccc3c1O2 (stereo not drawn),-78.1
5,Cc1ccc(NC(=O)/C=C/c2ccc([N+](=O)[O-])s2)c(C)c1,10.5
6,COc1ccc(NC(=S)N(CCCN2CCC(C)CC2)Cc2cccs2)cc1,-47.5
7,CC1CC(C)CN(CCCCOc2ccc([N+](=O)[O-])cc2)C1.O=C(O)C(=O)O (stereo not drawn),-80.3
8,CN1CCN(CC(O)COc2ccc(Cl)cc2)CC1.Cl (stereo not drawn),-5.93
9,CN(C)S(=O)(=O)N1CCN(c2ccnc3cc(Cl)ccc23)CC1,-65.6
10,C=C(C)c1cccc(C(C)(C)NC(=O)NC2CC(C)(C)NC(C)(C)C2)c1,7.67
11,COc1ccc(C(=O)N/C(=C\c2cccs2)C(=O)N2CCN(C)CC2)cc1OC,-33.9
12,Cc1ccc(C(=O)N/C(=C\c2ccc(F)cc2)C(=O)NCCN2CCOCC2)cc1,-79.1
13,CC1CN(S(=O)(=O)c2cccc(C(=O)Nc3ccc4c(c3)CCC4)c2)CC(C)O1 (stereo not drawn),1.39
14,CCN1C(=O)c2ccc(C(=O)NCc3ccco3)cc2C1=O,11
15,COc1cccc(NC(=O)CN(C)C(=O)c2ccc(NC3CC3)c([N+](=O)[O-])c2)c1,-40.8
16,CN(C)c1cccc(C(=O)OC(C(=O)Nc2ccc(Cl)cc2C(F)(F)F)c2ccccc2)c1 (stereo not drawn),0.322
17,Cc1ccc(C(=O)Nc2nc3ccccc3n2CCN2CCCC2)cc1,-19.5
18,COCCNC(=O)c1ccccc1NC(=O)c1ccccc1N(C)S(=O)(=O)c1ccc(C)cc1,8.36
19,COc1ccc(CC2(CO)CCN(Cc3cnn(C)c3C)CC2)cc1,6.81
20,Cl.O=C(c1cccc(S(=O)(=O)N2CCCCC2)c1)N1CCN(Cc2ccccc2)CC1,6.64
21,CCOC(=O)c1sc2nc(C)nc(NCc3cccnc3)c2c1C,10.8
22,CN1C(=O)C(=Cc2ccccc2OS(=O)(=O)c2ccccc2)C(=O)N(C)C1=O,9.02

row,Structure (SMILES),"hERG current change (%, negative = inhibition) at 1uM [%]"
1,Oc1[nH]c2ccccc2c1C1=NCCCCC1,3.28
2,CC(=O)c1ccc(Nc2cc(C)nc3ccc(C)cc23)cc1,-53.2
3,O=C(CNC(=O)/C(=C\c1ccc(Br)cc1)NC(=O)c1ccccc1)OCc1ccccc1,-48
4,Cc1nc2ccccc2nc(C)c1=NOCc1ccc(Cl)cc1Cl,0.014
5,CCc1nc(SCC(=O)NCc2ccc(F)cc2)c2c(=O)n(C)c(=O)n(C)c2n1,11.2
6,O=S(=O)(N/N=C/c1cn(Cc2ccccc2)c2ccccc12)c1ccccc1,6.23
7,CCNC(=O)OCCC12CC3CC(CC(C3)C1)C2,11.6
8,O=C(O)C1=C[C@@H](C2CC2)C[C@@H](OCCCCO)O1,10.7
9,COc1cc(NC(=O)C(C)Oc2ccccc2)c(OC)cc1NC(=O)c1ccccc1 (stereo not drawn),13.2
10,COc1ccccc1N1CCN(CC(=O)c2ccc(F)cc2)CC1.Cl,16.7
11,CC(=O)Nc1ccc(NC(=O)C2CCN(C(=O)c3ccc([N+](=O)[O-])cc3)CC2)cc1,22.3
12,C=CCN1C=C2C(=O)C(C)(OC(=O)CCC(=O)OC)C(=O)C(Br)=C2C=C1c1ccc(OC)cc1 (stereo not drawn),7.67
13,COc1ccc(N2CCN(C(=O)CCCSc3nc4ccccc4[nH]3)CC2)cc1,-29.6
14,COc1ccc(CCN(C)C2CCCN(S(=O)(=O)c3ccccc3F)C2)cc1OC (stereo not drawn),-45.9
15,Cc1ccc2nc3c(cc(C(=O)NCCc4ccccc4)c(=N)n3CCN3CCOCC3)c(=O)n2c1,-82.9
16,Cc1ccc(NC(=O)CSc2nnc(-c3cccnc3)n2-c2ccc(C)cc2)cc1,2.22
17,O=C(OCC(=O)N1CCCC1)c1c(Cl)ccc(Cl)c1Cl,9.45
18,Cc1ccc(-c2cc(-c3ccc(C)cc3)[n+](-c3ccccc3)c(-c3ccc(C)cc3)c2)cc1.[O-][Cl+3]([O-])([O-])[O-],-77.3
19,CCOC(=O)C1CCCN(Cc2nc(N)nc(Nc3ccc(C)cc3)n2)C1 (stereo not drawn),-47.6
20,CCOC(=O)C(C)Oc1cccc2c(=O)n(CC(=O)N3CCCc4ccccc43)ccc12 (stereo not drawn),15.8
21,COc1ccc(NC(=O)CN(C)C(=O)c2ccc(NC3CC3)c([N+](=O)[O-])c2)cc1,-68.6
22,Cc1cccn2c(=O)c3cc(C(=O)NCCc4ccccc4)c(=N)n(CCCn4ccnc4)c3nc12,-61.3

row,Structure (SMILES),"hERG current change (%, negative = inhibition) at 1uM [%]"
1,CC(=O)Nc1ccc(S(=O)(=O)N2CCC(n3cnc4cc(F)ccc43)CC2)cc1,-26.4
2,CC(=O)Nc1ccc(SC[C@H](CC(C)C)N2CCN(CCc3ccccc3)CCC2=O)cc1,-26.2
3,CN(C)c1nc2ccccc2c(N)c1-c1ccccc1.O=C(O)C(=O)O,-39.7
4,O=C(N/C(=C\c1ccc(Br)cc1)C(=O)N1CCOCC1)c1ccc([N+](=O)[O-])cc1,-81.6
5,CCn1c(NC(=O)C(C)C)c2ccccc2nc1=O,2.18
6,O=C(Nc1ccc(Cl)cn1)Nc1ccccc1F,0.928
7,C[n+]1c2n(c3ccccc31)N=C(c1ccc(Cl)cc1)CS2.[Br-],-51.9
8,C/C=C/c1ccc(OCCCNC)c(OC)c1.O=C(O)C(=O)O,-10.9
9,COc1ccc(CCNC(=O)C2CCCN(Cc3nc(-c4cccc(Cl)c4)oc3C)C2)cc1OC (stereo not drawn),-76.7
10,Cc1ccc(C(=O)Cn2c(N3CCOCC3)nc3c2c(=O)n(C)c(=O)n3C)cc1,5.32
11,CCN1CCN(c2c(C(=O)c3ccc(OC)cc3)cnc3ccccc23)CC1,-67.9
12,Cc1cccc(NC(=O)c2cc3c(=O)n4ccccc4nc3s2)c1,11.5
13,COc1ccc(C(CCNCc2ccc(N(C)C)cc2)c2ccccc2OC)cc1 (stereo not drawn),-18.4
14,OCCCNc1ncnc2sc3c(c12)CCN(Cc1ccccc1)C3,7.54
15,COc1ccccc1C(=O)N/C(=C/c1ccccc1)C(=O)NC(CCSC)C(=O)O (stereo not drawn),12
16,Cc1cc(C=C(C#N)C#N)ccc1N1CCCC1,-68.6
17,O=C(O)c1ccc(C[n+]2c(-c3ccccc3)csc2Nc2ccccc2)cc1.[Br-],8.98
18,Cc1ccc(-c2cc(C(=O)N3CCCCCC3)no2)cc1,10
19,OCC1(CCc2ccccc2)CCN(C/C=C/c2ccccc2)CC1,-86.4
20,COc1cccc(NC(=O)c2cc(-c3cccnc3)nc3c(Cl)cccc23)c1,7.59
21,COc1ccc(NC2CCCN(C(=O)CSc3ccccc3)C2)cc1OC (stereo not drawn),4.34

# — paper PMC4336329 (PLoS ONE, 2015)
